Measured values reported in the supplement of paper PMC10849652.
Targets with a hit are over-represented here; the source holds about 7,900 in all. About 0.6% of all pairs of compound and target were hits.

The compounds below were run against ZW10 (UniProt O43264) (assay: log2 fold change, soluble protein after heating vs DMSO (PISA); higher = thermal stabilisation; K562 cells, 10 uM, 30 min; active = over 0.2 and 3.5 SD of the protein, either way, in both replicates (recomputed)).
Method in brief: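 Quantification of soluble protein used TMTpro 16plex LC-MS/MS, with channel sums equalised. Samples were the supernatant after 21,000xg for 90 min of pooled aliquots from K562 cells (2×10^6 cells/mL) treated with 10 μM compound for 30 min, heated for 3 min over 48°C-58°C, and extracted in PBS with 0.5% NP-40 at 4°C. Values, from duplicates, describe thermal stability against control samples on a log2 fold-change scale.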

Chain of ZW10 (O43264 whole entry, looked up): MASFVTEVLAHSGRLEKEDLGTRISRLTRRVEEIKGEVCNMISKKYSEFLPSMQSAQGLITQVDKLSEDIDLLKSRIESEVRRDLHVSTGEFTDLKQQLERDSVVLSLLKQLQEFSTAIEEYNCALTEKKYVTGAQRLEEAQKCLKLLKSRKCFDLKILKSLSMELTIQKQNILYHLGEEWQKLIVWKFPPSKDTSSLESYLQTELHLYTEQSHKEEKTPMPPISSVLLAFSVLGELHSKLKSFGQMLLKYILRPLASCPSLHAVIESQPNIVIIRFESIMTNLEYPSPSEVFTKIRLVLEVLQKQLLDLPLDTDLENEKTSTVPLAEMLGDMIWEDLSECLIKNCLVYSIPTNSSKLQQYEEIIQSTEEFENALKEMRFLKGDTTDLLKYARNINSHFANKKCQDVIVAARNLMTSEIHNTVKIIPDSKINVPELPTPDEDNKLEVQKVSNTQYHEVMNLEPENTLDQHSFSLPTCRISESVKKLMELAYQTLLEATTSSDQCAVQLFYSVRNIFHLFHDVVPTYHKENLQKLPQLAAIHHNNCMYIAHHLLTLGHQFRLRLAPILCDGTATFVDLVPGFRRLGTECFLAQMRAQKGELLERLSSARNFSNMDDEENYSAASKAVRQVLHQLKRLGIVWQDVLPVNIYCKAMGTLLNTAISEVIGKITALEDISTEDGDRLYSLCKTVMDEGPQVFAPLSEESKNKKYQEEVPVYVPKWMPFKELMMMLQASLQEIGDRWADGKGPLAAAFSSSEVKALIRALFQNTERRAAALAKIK

log2 fold change, inactive:
O=C1NC(=NCc2cccs2)S/C1=C\c1ccc2ncccc2c1 -0.021, Cc1ccc(-n2nc(C(C)(C)C)cc2NC(=O)Nc2ccc(OCCN3CCOCC3)c3ccccc23)cc1 [doramapimod] 0.048, CNC(=O)c1ccccc1Nc1nc(Nc2ccc(N3CCOCC3)cc2OC)ncc1Cl 0.035, CNC(=O)c1ccc(Nc2ncc(C(F)(F)F)c(NCc3nccnc3N(C)S(C)(=O)=O)n2)cc1 [defactinib] -0.083, C/C(=N\NC(=O)c1cccc(S(=O)(=O)N2CCOCC2)c1)c1cc(Cl)ccc1O 0.075, CCCc1cc(C)[nH]c(=O)c1CNC(=O)c1cc(-c2ccnc(N3CCN(C)CC3)c2)cc2c1cnn2C(C)C 0.072, CN1CCc2c(c3ccccc3n2Cc2ccc(C(=O)NO)cc2)C1 [Tubastatin A] 0.031, CN1CCN(CCOc2cc(OC3CCOCC3)c3c(Nc4c(Cl)ccc5c4OCO5)ncnc3c2)CC1 [saracatinib] -0.031, NC(=O)c1ccc2nc(-c3ccc(Oc4ccc(Cl)cc4)cc3)[nH]c2c1 -0.005, COc1cc(C(=O)O)ccc1NC(=O)[C@@H]1N[C@@H](CC(C)(C)C)[C@](C#N)(c2ccc(Cl)cc2F)[C@H]1c1cccc(Cl)c1F [idasanutlin] -0.035, COC(=O)N[C@@H](C)CNc1nccc(-c2cn(C(C)C)nc2-c2cc(Cl)cc(NS(C)(=O)=O)c2F)n1 [encorafenib] 0.094
